Assay results reported in PubChem BioAssay.
Activity calls are given as the source filed them.

What was measured:
[1] = optical density shifts of acrAB sulA E. coli – strain DRC41, OD650, 48 h, E. coli filamentation inducer project, primary screen (AID 1152); details: higher = more signal, called active from +8 up or from −8 down;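 note: E. coli MC1000 strain DRC41 lacking acrAB efflux pump and sulA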
[2] = probe aLefty1 binding on compound microarray – biochemical, small-molecule microarray, 635/667 nm fluorescence, primary screen (AID 1153); details: higher = more signal;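 note: score merges spot fluorescence with signal-to-noise ratio from the scanned slide images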
[3] = plasmodial surface anion channel blockers, osmotic lysis – cell-based, P. falciparum Indochina, OD700, 1 h, primary screen (AID 1154); details: P. falciparum Indochina infected RBC osmotic lysis, higher = more signal, called active from +8 up or from −8 down
[4] = plasmodial surface anion channel blockers, osmotic lysis – cell-based, P. falciparum Indochina, OD700, 2 h, primary screen (AID 1155);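 note: lysis reports solute entry through the parasite surface anion channel PSAC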; details: P. falciparum Indochina infected erythrocytes, higher = more signal, called active from +8 up or from −8 down
[5] = changes in parasitized red cell lysis, either direction – P. falciparum Indochina, OD700, 3 h, PSAC antagonist project, primary screen (AID 1156); details: P. falciparum-infected erythrocytes, osmotic lysis, higher = more signal, called active from +8 up or from −8 down
[6] = plasmodial surface anion channel blockers, osmotic lysis – cell-based, P. falciparum Indochina, OD700, 18 h, primary screen (AID 1157); details: P. falciparum Indochina infected erythrocytes, osmotic lysis OD700, 18 h; higher = more signal, called active from +8 up or from −8 down
[7] = S6 kinase pathway phospho-S6 level changes – cell-based, A549, cytoblot, luminescence, serum-stimulated, primary screen (AID 1158); details: 5 h, higher = more signal;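 note: serum-stimulated A549 lung adenocarcinoma cells; signal is phosphorylated S6 detected by cytoblot immunostaining with HRP secondary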
[8] = target: NADPH oxidase 2 (Homo sapiens) (UniProt P04839); assay: compounds shifting NOX2 Amplex Red fluorescence – cell-based, HEK293-NOX2, PMA-stimulated, NOX inhibitor project, primary screen (AID 1159); details: 45 min, higher = more signal, called active from +8 up or from −8 down; note: test concentration not given here
[9] = target: NADPH oxidase 4 (Homo sapiens) (UniProt Q9NPH5); assay: compounds shifting NOX4 Amplex Red fluorescence – cell-based, HEK293-NOX4, tetracycline-induced, NOX inhibitor project, primary screen (AID 1160); details: HEK293-NOX4, Amplex Red H2O2 fluorescence, 45 min; higher = more signal, called active from +8 up or from −8 down
[10] = target: NADPH oxidase 5 (Homo sapiens) (UniProt Q96PH1); assay: compounds shifting NOX5 Amplex Red fluorescence – cell-based, HEK293-NOX5, NOX inhibitor project, primary screen (AID 1161); details: HEK293-NOX5, ionomycin, 45 min, higher = more signal
NADPH oxidase 5 (Homo sapiens), sequence (Q96PH1 whole entry, looked up): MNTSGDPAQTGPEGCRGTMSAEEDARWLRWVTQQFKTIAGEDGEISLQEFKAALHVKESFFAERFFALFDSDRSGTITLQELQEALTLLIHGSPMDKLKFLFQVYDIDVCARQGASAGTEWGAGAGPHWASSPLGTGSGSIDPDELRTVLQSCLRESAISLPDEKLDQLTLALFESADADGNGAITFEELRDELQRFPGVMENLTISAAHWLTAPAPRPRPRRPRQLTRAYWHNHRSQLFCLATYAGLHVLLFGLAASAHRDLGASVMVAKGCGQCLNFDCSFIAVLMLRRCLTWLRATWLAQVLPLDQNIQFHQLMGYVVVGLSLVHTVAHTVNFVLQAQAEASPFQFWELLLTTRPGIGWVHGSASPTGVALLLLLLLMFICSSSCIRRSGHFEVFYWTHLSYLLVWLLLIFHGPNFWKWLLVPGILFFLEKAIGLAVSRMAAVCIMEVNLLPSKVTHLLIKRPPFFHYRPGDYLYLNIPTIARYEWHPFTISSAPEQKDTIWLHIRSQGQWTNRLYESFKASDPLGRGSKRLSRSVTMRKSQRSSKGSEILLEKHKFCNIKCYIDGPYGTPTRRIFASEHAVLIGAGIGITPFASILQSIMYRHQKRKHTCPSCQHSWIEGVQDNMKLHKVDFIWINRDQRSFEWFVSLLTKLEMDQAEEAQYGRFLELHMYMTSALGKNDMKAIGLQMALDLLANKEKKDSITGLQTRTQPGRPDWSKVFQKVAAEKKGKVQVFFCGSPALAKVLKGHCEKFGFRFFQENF

NADPH oxidase 4 (Homo sapiens), sequence (Q9NPH5 whole entry, looked up): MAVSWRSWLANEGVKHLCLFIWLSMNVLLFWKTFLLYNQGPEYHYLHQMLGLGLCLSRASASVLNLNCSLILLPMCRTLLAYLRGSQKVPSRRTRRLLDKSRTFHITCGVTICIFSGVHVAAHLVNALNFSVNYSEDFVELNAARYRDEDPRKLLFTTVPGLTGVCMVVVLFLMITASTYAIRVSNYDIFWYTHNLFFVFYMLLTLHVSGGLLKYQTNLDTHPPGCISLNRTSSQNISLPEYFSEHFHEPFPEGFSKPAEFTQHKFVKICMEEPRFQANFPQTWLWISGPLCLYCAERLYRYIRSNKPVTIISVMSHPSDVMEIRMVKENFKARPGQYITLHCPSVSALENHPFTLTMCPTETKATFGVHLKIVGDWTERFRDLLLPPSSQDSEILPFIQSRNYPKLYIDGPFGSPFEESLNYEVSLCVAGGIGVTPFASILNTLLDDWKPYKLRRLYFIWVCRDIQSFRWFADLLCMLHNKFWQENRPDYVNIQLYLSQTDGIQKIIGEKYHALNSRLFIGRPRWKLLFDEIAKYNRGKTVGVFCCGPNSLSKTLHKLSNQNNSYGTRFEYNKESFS
NADPH oxidase 2 (Homo sapiens), sequence (P04839 whole entry, looked up): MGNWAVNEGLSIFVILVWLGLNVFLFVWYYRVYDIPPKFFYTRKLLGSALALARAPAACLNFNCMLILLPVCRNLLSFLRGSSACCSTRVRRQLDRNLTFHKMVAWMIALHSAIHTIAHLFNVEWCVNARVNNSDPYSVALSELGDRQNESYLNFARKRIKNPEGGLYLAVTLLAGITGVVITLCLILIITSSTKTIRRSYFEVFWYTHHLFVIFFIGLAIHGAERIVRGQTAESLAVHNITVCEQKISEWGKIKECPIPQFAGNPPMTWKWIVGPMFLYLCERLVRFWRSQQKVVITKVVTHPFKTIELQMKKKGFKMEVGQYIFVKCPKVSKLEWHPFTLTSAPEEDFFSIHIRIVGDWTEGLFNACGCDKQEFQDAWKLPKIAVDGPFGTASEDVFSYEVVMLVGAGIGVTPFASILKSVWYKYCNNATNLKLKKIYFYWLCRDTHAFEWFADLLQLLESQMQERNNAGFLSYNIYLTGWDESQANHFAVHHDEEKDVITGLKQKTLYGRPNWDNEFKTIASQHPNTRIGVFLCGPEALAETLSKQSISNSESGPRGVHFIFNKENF

SMILES | z-score [1] | composite z-score [2] | z-score [3] | z-score [4] | z-score [5] | z-score [6] | z-score [7] | z-score [8] | z-score [9] | z-score [10]
N#Cc1ccc(NN2C(C(O)c3ccc(B(O)O)cc3)C=CC3CN(c4ccccc4)C(=O)C32)cc1 (stereo not given) | 1.18 (inactive) | 0.521 | 24.4 (active) | 10.6 (active) | 3.76 (inactive) | 2.54 (inactive) | -0.882 | -2.63 (inactive) | -6.25 (inactive) | -4.31
CCOC(=O)C=C1C[C@@H](c2cccc([N+](=O)[O-])c2)O[C@@H](c2cccc([N+](=O)[O-])c2)O1 | -0.546 (inactive) | 1.21 | 1.65 (inactive) | 1.11 (inactive) | -0.481 (inactive) | 0.66 (inactive) | -0.125 | 0.325 (inactive) | 0.481 (inactive) | 1.28
Cc1c(NC(=O)/C(C#N)=C/C=C/c2ccc([N+](=O)[O-])cc2)c(=O)n(-c2ccccc2)n1C | 0.0351 (inactive) | 0.277 | 2.74 (inactive) | 0.636 (inactive) | 0.206 (inactive) | 0.598 (inactive) | -0.279 | -0.696 (inactive) | 0.0994 (inactive) | 0.714
C=CC[C@]1(C(=O)NCCN2CCOCC2)N=C(c2ccc(OCCCO)cc2)O[C@H]1c1ccccc1 | -0.151 (inactive) | 0.296 | 4.72 (inactive) | 0.644 (inactive) | 0.168 (inactive) | 0.275 (inactive) | -0.45 | 0.0905 (inactive) | -0.0559 (inactive) | 0.115
C=CC[C@]1(C(=O)NCC(O)CO)N=C(c2ccc(OCCCO)cc2)O[C@H]1c1ccccc1CN=[N+]=[N-] (stereo not given in full) | 0.0715 (inactive) | 0.104 | 15.7 (active) | 1.44 (inactive) | 4.83 (inactive) | 0.839 (inactive) | -0.99 | 0.871 (inactive) | 0.0808 (inactive) | -0.704
COC(=O)[C@@]1(Cc2ccc(F)cc2)[C@H]2c3cc(C(=O)N(C)C)n(Cc4ccsc4Br)c3C[C@H]2CN1C(=O)c1ccccc1 | -1.62 (inactive) | 1.06 | 3.86 (inactive) | 0.413 (inactive) | 0.952 (inactive) | 0.765 (inactive) | -0.155 | -2.09 (inactive) | -5.46 (inactive) | -2.35
COc1ccc([Si](C)(C)[C@H]2[C@H](CC(=O)N(CCO)Cc3ccccc3)O[C@@]3(C(=O)N(c4ccccc4)c4ccccc43)[C@@H]2C)cc1 | -0.79 (inactive) | -0.0603 | 26.5 (active) | 12.9 (active) | 0.495 (inactive) | 2.04 (inactive) | 0.297 | -0.0743 (inactive) | 0.689 (inactive) | -1.65
COc1ccc([Si](C)(C)[C@H]2[C@H](CC(=O)N3CCC[C@H]3CO)O[C@@]3(C(=O)N(C)c4ccccc43)[C@@H]2C)cc1 | -0.716 (inactive) | -0.0143 | 0.577 (inactive) | 0.225 (inactive) | -0.0347 (inactive) | 0.423 (inactive) | -0.0454 | 1.4 (inactive) | 1.46 (inactive) | 1.86
CC(=O)NCCCC[C@@H]1NC(=O)[C@H]2C[C@@H](C(=O)O)[C@@H](c3cccc(OCCO)c3)N2C1=O | -0.442 (inactive) | 0.189 | 1.15 (inactive) | 0.821 (inactive) | -1.42 (inactive) | 0.253 (inactive) | 0.435 | 0.956 (inactive) | 0.197 (inactive) | -0.0358
C=CC[C@H](O)c1ccc(O)c2ccccc12 | 0.675 (inactive) | -0.0163 | 1.28 (inactive) | 0.439 (inactive) | 0.168 (inactive) | 0.45 (inactive) | -0.323 | -5.36 (inactive) | -1.98 (inactive) | 1.42
COC(=O)[C@@]1(Cc2ccccc2)[C@H]2c3cc(C(=O)N(C)C)n(CCF)c3C[C@H]2CN1C(=O)c1ccccc1 | -0.81 (inactive) | 0.873 | 1.54 (inactive) | 0.322 (inactive) | 0.484 (inactive) | 0.544 (inactive) | -0.546 | 0.148 (inactive) | -1.73 (inactive) | -1.89
COc1c(C)cc(-c2nc(-c3ccccc3)c3c(c2C)CO[Si]3(C(C)C)C(C)C)cc1C | -1.31 (inactive) | 0.0505 | 0.614 (inactive) | 0.521 (inactive) | -0.81 (inactive) | 0.261 (inactive) | 0.564 | -0.41 (inactive) | 0.529 (inactive) | -2.03
CCOC(=O)C[C@H]1[C@H](OC(=O)Cc2ccc3c(c2)OCO3)[C@@H](NC(=O)CC(C)C)c2cc(OCCCO)ccc2N1C(=O)c1ccc2ccccc2n1 | 0.685 (inactive) | 0.0004 | 2.75 (inactive) | -1.19 (inactive) | -0.161 (inactive) | -2.54 (inactive) | 0.806 | 0.0707 (inactive) | -0.356 (inactive) | -1.54
